# Measurements reported in PubChem BioAssay (EPA / NIEHS).
# Inconclusive results are not listed. The source made the active and inactive calls. Rule for the calls, unless noted: active = hit-call score of the fitted dose curve at least 0.9, where 1 is the maximum; inactive = score below 0.9.
# Tests used:
# [1] = TAMU_HCS_1.5hr_SingleDonor1434_Cytotoxicity: Cytotoxicity Assessment using High-content Screening (HCS) Fluorescent Imaging for the Texas A&M University (TAMU) 1.5-hr Human Induced Pluripotent Stem Cell (iPSC)-derived Cardiotoxicity Assay (AID 2284234; active = hit-call score of the fitted dose curve at least 0.9, where 1 is the maximum)
# In short: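 Human iPSC-derived cardiomyocytes dosed at 0.2, 1, 10, 100 uM final (0.5% DMSO) for 90 min at 37 C. Hoechst 33342-stained nuclei counted by 10x high-content imaging; POD is EC10, a 10% drop in total cell count versus DMSO.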
# [2] = IUF_NPC2c_oligodendrocyte_migration_120hr: Leibniz Research Institute for Environmental Medicine (IUF) 120-hour Neural Progenitor Cell Migration Assay for Oligodendrocyte Migration (NPC2c) (AID 2284297);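 note: O4-positive oligodendrocyte migration distance divided by radial glia migration distance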
# In short: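 Human fetal cortex-derived neural progenitor spheres (0.3 mm) were plated on poly-D-lysine/laminin in N2 differentiation medium and exposed to 7 concentrations for 120 h, with half-medium renewal at day 3. Oligodendrocyte migration distance was normalized to radial glia migration, relative to DMSO.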
# [3] = IUF_NPC2a_radial_glia_migration_120hr: Leibniz Research Institute for Environmental Medicine (IUF) 120-hour Neural Progenitor Cell Migration Assay for Radial Glia Migration (NPC2a) (AID 2284298)
# In short: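 Single 0.3 mm primary human fetal-cortex (GW 16-19) NPC spheres were plated on poly-D-lysine/laminin in N2 differentiation medium and exposed from day 0 for 120 h, half-medium refreshed day 3. Migration distance came from Hoechst nuclei-density imaging, relative to DMSO.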
# [4] = IUF_NPC2a_radial_glia_migration_72hr: Leibniz Research Institute for Environmental Medicine (IUF) 72-hour Neural Progenitor Cell Migration Assay for Radial Glia Migration (NPC2a) (AID 2284299)
# In short: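 Primary hNPC spheres, fetal brain GW 16-19, on PDL/laminin; DMEM/F12 3:1 + 1% N2. Compound dosed day 0, 7 conc. + SC, half-medium refresh day 3. 72 h brightfield, migration distance core-to-front (um), 4 directions averaged.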
# [5] = IUF_NPC2b_neuronal_migration_120hr: Leibniz Research Institute for Environmental Medicine (IUF) 120-hour Neural Progenitor Cell Migration Assay for Neuron Migration (NPC2b) (AID 2284300)
# In short: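 Primary human fetal cortex neural progenitor spheres (0.3 mm) plated on poly-D-lysine/laminin in N2 differentiation medium, exposed 120 h with half-medium refresh at day 3. TUBB3-stained neuron distance from sphere core, normalized to radial glia migration, versus DMSO.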
# [6] = IUF_NPC3_neuronal_differentiation_120hr: Leibniz Research Institute for Environmental Medicine (IUF) 120-hour Neuronal Differentiation Assay (NPC3) (AID 2284301)
# In short: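 Single 0.3 mm neurospheres from human fetal cortex were plated in differentiation medium containing test compound. Medium was half-replaced on day 3. After 120 h cells were fixed, immunostained and imaged, and neuronal fraction was scored against DMSO control.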
# [7] = IUF_NPC4_neurite_length_120hr: Leibniz Research Institute for Environmental Medicine (IUF) 120-hour Neuronal Morphology Assay for Neurite Length (NPC4) (AID 2284302)
# In short: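 Read-out is mean neurite length in µm of TUBB3-positive neurons, skeletonized from high-content fluorescence images after 120 h. Single 0.3 mm primary human neural progenitor spheres differentiated on poly-D-lysine/laminin under continuous compound exposure; DMSO was baseline.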
# [8] = IUF_NPC5_oligodendrocyte_differentiation_120hr: Leibniz Research Institute for Environmental Medicine (IUF) 120-hour Oligodendrocyte Differentiation Assay (NPC5) (AID 2284304; active = hit-call score of the fitted dose curve at least 0.9, where 1 is the maximum;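 note: primary human fetal neural progenitor spheres plated to migrate and differentiate; share of O4-positive cells among Hoechst nuclei found by CNN image analysis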)
# In short: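 Primary human fetal (GW 16-19) neural progenitor spheres (0.3 mm) plated on poly-D-lysine/laminin in N2 differentiation medium, exposed from day 0 for 120 h with half-medium refresh at day 3; O4-positive cells as percent of Hoechst nuclei, CNN-identified, versus DMSO.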
# [9] = IUF_NPC4_neurite_area_120hr: Leibniz Research Institute for Environmental Medicine (IUF) 120-hour Neuronal Morphology Assay for Neurite Area (NPC4) (AID 2284305; active = hit-call score of the fitted dose curve at least 0.9, where 1 is the maximum)
# In short: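 Neurite area is read out as the mean pixel area, excluding nuclei, of skeletonized TUBB3-positive neurons imaged after 120 h. Primary human neural progenitor spheres differentiated on poly-D-lysine/laminin with compound present from day 0. Activity was referenced to DMSO controls.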
# [10] = TAMU_PeakParms_SingleDonor1434_QT: Texas A&M University (TAMU) 1.5-hr Human Induced Pluripotent Stem Cell (iPSC)-derived Cardiomyocytes Calcium (Ca+2) Flux Assay for Cardiotoxicity: QT (decay-rise ratio) (AID 2284235; active = hit-call score of the fitted dose curve at least 0.9, where 1 is the maximum)
# In short: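 iPSC-derived cardiomyocytes (single donor 1434) dosed at 0.2, 1, 10, 100 uM final in 0.5% DMSO, 90 min at 37C. Ca2+ flux fluorescence decay/rise ratio; EC05 (5% increase versus DMSO) as POD, excluding beat-arrest and severe-notch data.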
# [11] = CCTE_Mundy_HCI_hN2_NOG_NeuriteLength: CCTE's Neurite Outgrowth Assay in human hN2 cells for Neurite Length, Mundy Lab (AID 2284220; active = hit-call score of the fitted dose curve at least 0.9, where 1 is the maximum)
# In short: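 Plate hNP1-derived neurons, then add chemical 2 h later as a 1/10 dilution. Stain with anti-βIII-tubulin then Alexa Fluor-488 secondary, and image automatically to measure neurite length.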
# [12] = CCTE_Mundy_HCI_hN2_NOG_NeuronCount: CCTE's Neurite Outgrowth Assay in human hN2 cells for Neuron Count, Mundy Lab (AID 2284221; active = hit-call score of the fitted dose curve at least 0.9, where 1 is the maximum)
# In short: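 Read-out is the number of betaIII-tubulin-positive neurons imaged by automated high-content analysis, with DMSO as negative control.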
# [13] = CCTE_Mundy_HCI_Cortical_Synap_Neur_Matur_NeuriteCount: CCTE's Synaptogenesis and Neurite Maturation Assay in rat cortical cells for Neurite Count, Mundy Lab (AID 2284222);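 note: exposure from day 7 to day 12 in vitro with readout at day 12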
# In short: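 Rat cortical neurons, 96-well; AraC DIV 5; chemical + media change DIV 7; end DIV 12. Fix PFA/Hoechst, anti-MAP2 + anti-synaptophysin IF. HCI neurite count vs DMSO baseline.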
# [14] = CCTE_Mundy_HCI_Cortical_Synap_Neur_Matur_CellBodySpotCount: CCTE's Synaptogenesis and Neurite Maturation Assay in rat cortical cells for Cell Body Spot Count, Mundy Lab (AID 2284223)
# In short: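 Rat primary cortical cultures received AraC at DIV 5 to arrest glia, were dosed with chemical at DIV 7 with media change, and were fixed at DIV 12 (288.33 h). Synaptophysin puncta on MAP2-positive cell bodies per neuron were counted by high-content imaging versus DMSO.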
# [15] = CCTE_Mundy_HCI_Cortical_NOG_BPCount: CCTE's Neurite Outgrowth Assay in rat cortical cells for Branch Point Count, Mundy Lab (AID 2284237);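 for AC50: branch points counted about two days after chemical exposure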
# In short: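 Measured 50.33 h after dosing, this morphology endpoint uses rat primary cortical cultures labelled for betaIII-tubulin. Branch points are quantified by high-content imaging, with DMSO as negative control and baseline.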
# [16] = CCTE_Mundy_HCI_hNP1_Casp3_7: CCTE's Caspase-Glo 3/7 Assay in human neuroprogenitor cells for Apoptosis, Mundy Lab (AID 2284240)
# In short: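 Apoptosis is scored by activated caspase-3/7 luminescence in WA09-derived neural progenitor cells, measured 26.5 h after chemical dosing. Values represent gain of signal relative to DMSO vehicle.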
# [17] = CCTE_Mundy_HCI_hNP1_CellTiter: CCTE's Cell Titer-Glo 2 Assay in human neuroprogenitor cells for Viability, Mundy Lab (AID 2284241; active = hit-call score of the fitted dose curve at least 0.9, where 1 is the maximum;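 for AC50: a hit is a drop in ATP luminescence versus DMSO meaning reduced viability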)
# In short: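 Human neural progenitor cells (hNP1, WA09-derived) were plated on poly-L-ornithine/laminin and grown 40 to 44 hours at 37 °C, 5% CO2 before chemical addition. Twenty-four hours later, ATP was measured by CellTiter-Glo luminescence; loss of signal versus DMSO indicates reduced viability.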
# [18] = CCTE_Mundy_HCI_Cortical_NOG_NeuronCount: CCTE's Neurite Outgrowth Assay in rat cortical cells for Neuron Count, Mundy Lab (AID 2284236; active = hit-call score of the fitted dose curve at least 0.9, where 1 is the maximum;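 note: neurons counted by imaging betaIII-tubulin and Hoechst stained cortical cells; cells exposed to compound for about 48 hours before fixation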)
# In short: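 Read-out: neuron number by high-content imaging of betaIII-tubulin (Alexa Fluor-488) and Hoechst-labelled rat primary cortical cells.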
# [19] = CCTE_Mundy_HCI_Cortical_Synap_Neur_Matur_NeuronCount: CCTE's Synaptogenesis and Neurite Maturation Assay in rat cortical cells for Neuron Count, Mundy Lab (AID 2284242; active = hit-call score of the fitted dose curve at least 0.9, where 1 is the maximum;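 for AC50: hits reduce neuron count versus DMSO baseline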)
# In short: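 Neuron number was scored by automated high-content imaging of Hoechst- and MAP2-labelled rat primary cortical cells. Glial growth was arrested with AraC at DIV 5, compounds were applied from DIV 7, and cultures ended at DIV 12.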
# [20] = CCTE_Mundy_HCI_hNP1_Pro_ResponderAvgInten: CCTE's Proliferation Assay in human neuroprogenitor cells, Mundy Lab (AID 2284224; active = hit-call score of the fitted dose curve at least 0.9, where 1 is the maximum)
# In short: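 Proliferation was scored as BrdU labelling intensity in human neural progenitors derived from WA09 embryonic cells, measured 26.25 hours after chemical dosing. Activity was fitted relative to DMSO.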
smiles,measurement,setting,value
CC(C)(c1cc(Br)c(O)c(Br)c1)c1cc(Br)c(O)c(Br)c1,AC50,[1],84.8 µM (active)
same,AC50,[2],3.61 µM (active)
same,AC50,[3],3.14 µM (active)
same,AC50,[4],3.76 µM (active)
same,AC50,[5],5.12 µM (active)
same,AC50,[6],5.06 µM (active)
same,AC50,[7],3.33 µM (active)
same,AC50,[8],0.628 µM (active)
same,AC50,[9],5.13 µM (active)
c1ccc2ccccc2c1,outcome,[1],inactive
same,outcome,[10],inactive
Oc1ccccc1,outcome,[11],inactive
same,outcome,[12],inactive
same,outcome,[13],inactive
same,outcome,[14],inactive
same,outcome,[15],inactive
same,outcome,[16],inactive
same,outcome,[17],inactive
O=C1O[C@H]([C@@H](O)CO)C(O)=C1O,outcome,[13],inactive
same,outcome,[14],inactive
same,outcome,[18],inactive
same,outcome,[15],inactive
same,outcome,[16],inactive
same,outcome,[17],inactive
same,outcome,[2],inactive
same,outcome,[3],inactive
same,outcome,[4],inactive
same,outcome,[5],inactive
same,outcome,[6],inactive
same,outcome,[7],inactive
same,outcome,[9],inactive
CCCOC(=O)c1cc(O)c(O)c(O)c1,outcome,[1],inactive
same,AC50,[10],22.1 µM (active)
CN1C(=O)CC[C@H]1c1cccnc1,outcome,[11],inactive
same,outcome,[12],inactive
same,outcome,[13],inactive
same,outcome,[14],inactive
same,outcome,[15],inactive
same,outcome,[16],inactive
same,outcome,[17],inactive
same,outcome,[19],inactive
CN(C)c1ccc(C(=C2C=CC(=[N+](C)C)C=C2)c2ccc(N(C)C)cc2)cc1,AC50,[1],4.8 µM (active)
same,AC50,[10],0.352 µM (active)
CC/C(=C(/CC)c1ccc(O)cc1)c1ccc(O)cc1,AC50,[11],7.97 µM (active)
same,AC50,[12],3.72 µM (active)
same,outcome,[13],inactive
same,outcome,[14],inactive
same,outcome,[20],inactive
same,AC50,[1],50 µM (active)
same,outcome,[10],inactive
same,AC50,[18],28.9 µM (active)
same,AC50,[15],12.8 µM (active)
same,AC50,[16],26.5 µM (active)
same,AC50,[17],29.7 µM (active)
same,AC50,[19],14 µM (active)
